The AC50 is the midpoint of the concentration-response curve, whichever way the signal moves.

The source made the active and inactive calls. The calls were made as follows: active = hit-call score of the fitted dose curve at least 0.9, where 1 is the maximum; inactive = score below 0.9.

These results are taken from PubChem BioAssay (EPA / NIEHS).

Assay [1] is described as follows: ATG_CRE_CIS: Attagene CIS-FACTORIAL HepG2 Assay for human cAMP Responsive Element (CRE) binding protein 3 (AID 2282926). The conditions noted are these: HepG2 CRE cis-reporter, Attagene multiplexed mRNA; actives raise or lower the signal. The method in brief:
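Capillary electrophoresis of 6-FAM-labelled, HpaI-digested PCR products quantified reporter transcripts. These came from HepG2 transiently transfected with cis-element reporters and exposed to test chemicals for 24 hours, with DMSO defining baseline activity.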

A short description of assay [2]: ATG_CMV_CIS: Attagene CIS-FACTORIAL HepG2 Assay for human CMV (Internal Marker) (AID 2282928).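 Also: endpoint acts as a background internal control marker rather than a target.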 As to conditions: HepG2 CMV promoter reporter, transcription factor profiling; actives raise or lower the signal. The essentials:
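Bidirectional fits against DMSO are applied to reporter mRNA, read by RT-PCR with capillary electrophoresis, from HepG2 cells exposed 24 h. The endpoint serves as an internal CMV background marker within the cis-factorial reporter panel.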

Assay [3] in a line: ATG_DR4_LXR_CIS: Attagene CIS-FACTORIAL HepG2 Assay for human Liver X Receptor (LXR), DR4 submotif (AID 2282929). As to conditions: HepG2 Attagene DR4 cis-reporter, mRNA transcription; actives raise or lower the signal. The essentials:
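HepG2, transient MRTU transfection, cis-element (DR4) promoter; 24 h compound exposure; total RNA → oligo(dT) RT → PCR → 6-FAM primer extension → HpaI cut → CE. Gain/loss vs DMSO, bidirectional fit.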

Assay [4] deals with Aryl hydrocarbon receptor (Homo sapiens) (UniProt P35869). Put plainly: ATG_Ahr_CIS: Attagene CIS-FACTORIAL HepG2 Assay for human Aryl Hydrocarbon Receptor (Ahr) (AID 2282930). The conditions noted are these: HepG2 AhR cis-factorial reporter transcription; actives raise or lower the signal. The essentials:
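Endogenous factor activity is tracked through cis-promoter reporter units transfected into HepG2 cells. Transcript levels at 24 h are read by fluorescent RT-PCR and capillary electrophoresis, with activity in either direction scored relative to DMSO.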

Assay [5] in a line: ATG_AP_1_CIS: Attagene CIS-FACTORIAL HepG2 Assay for human Activator Protein 1 (AP-1) (AID 2282931). The conditions noted are these: HepG2 Attagene cis-factorial AP-1 reporter mRNA; actives raise or lower the signal. The method in brief: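 Transient MRTU transfection of HepG2 → 24 h chemical treatment → RNA isolation, RT-PCR, 6-FAM labelling, HpaI digest → capillary electrophoresis. Fit: bidirectional, DMSO negative control.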

Assay [6] is described as follows: ATG_AP_2_CIS: Attagene CIS-FACTORIAL HepG2 Assay for human Activator Protein 2 (AP-2) (AID 2282932). As to conditions: HepG2 AP-2 cis-reporter, Attagene transcription factor profiling; actives raise or lower the signal. The essentials: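 Read-out: fluorescent reporter mRNA via RT-PCR and capillary electrophoresis, 24 h post-dose in transiently transfected HepG2. Endogenous factors drive cis-promoter reporters; gain or loss of signal fitted bidirectionally against DMSO.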

Assay [7] can be described thus: ATG_BRE_CIS: Attagene CIS-FACTORIAL HepG2 Assay for human Bone Morphogenetic Protein (BMP) Response Element (BRE) (AID 2282933). As to conditions: HepG2 BMP response element reporter, Attagene transcription factor profiling; actives raise or lower the signal. The essentials: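 Endogenous transcription factor activity at a BMP response element was monitored in transfected HepG2 cells 24 h after dosing. Fluorescent RT-PCR products were resolved by capillary electrophoresis, and activity was fitted in both directions versus DMSO.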

Assay [8] deals with Transcription factor E2F1 (Homo sapiens) (UniProt Q01094). Put plainly: ATG_E2F_CIS: Attagene CIS-FACTORIAL HepG2 Assay for human E2F Transcription Factor 1 (AID 2282935). As to conditions: HepG2 Attagene cis-reporter, E2F reporter RNA transcripts; actives raise or lower the signal. The method in brief:
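Transient MRTU transfection of HepG2; 24 h compound exposure; RNA → oligo(dT) RT → PCR → FAM label → HpaI cut → CE fluorescence. Gain/loss of signal fit against DMSO.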

The target of assay [9] is Retinoic acid receptor alpha (Homo sapiens) (UniProt P10276). Put plainly: ATG_DR5_RAR_CIS: Attagene CIS-FACTORIAL HepG2 Assay for human Retinoic Acid Receptor Alpha (RARE), DR5 submotif (AID 2282934).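 As to AC50: reporter responds to endogenous RAR alpha beta and gamma in HepG2 not RARA alone.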 As to conditions: HepG2 Attagene cis-factorial RARE DR5 reporter, mRNA; actives raise or lower the signal. The method in brief: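 After 24 h of chemical exposure, transiently transfected HepG2 cells were lysed for total RNA; the DR5-regulated reporter transcript was quantified via RT-PCR and capillary electrophoresis, with activity fitted bidirectionally against DMSO.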
Retinoic acid receptor alpha (Homo sapiens), sequence (P10276 whole entry, looked up): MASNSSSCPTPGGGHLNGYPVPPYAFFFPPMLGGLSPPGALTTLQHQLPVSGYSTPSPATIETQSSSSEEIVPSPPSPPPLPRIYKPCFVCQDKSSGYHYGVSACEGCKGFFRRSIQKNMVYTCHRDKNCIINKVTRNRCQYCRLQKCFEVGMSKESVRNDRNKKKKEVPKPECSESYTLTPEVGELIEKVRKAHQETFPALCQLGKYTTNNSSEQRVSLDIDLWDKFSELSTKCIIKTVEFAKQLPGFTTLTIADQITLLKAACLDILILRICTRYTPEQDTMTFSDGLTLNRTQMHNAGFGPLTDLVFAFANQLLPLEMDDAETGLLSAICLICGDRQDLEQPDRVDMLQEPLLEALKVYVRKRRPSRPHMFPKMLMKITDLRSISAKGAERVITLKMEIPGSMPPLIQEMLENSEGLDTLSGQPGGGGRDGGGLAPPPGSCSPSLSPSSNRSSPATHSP

Transcription factor E2F1 (Homo sapiens), sequence (Q01094 whole entry, looked up): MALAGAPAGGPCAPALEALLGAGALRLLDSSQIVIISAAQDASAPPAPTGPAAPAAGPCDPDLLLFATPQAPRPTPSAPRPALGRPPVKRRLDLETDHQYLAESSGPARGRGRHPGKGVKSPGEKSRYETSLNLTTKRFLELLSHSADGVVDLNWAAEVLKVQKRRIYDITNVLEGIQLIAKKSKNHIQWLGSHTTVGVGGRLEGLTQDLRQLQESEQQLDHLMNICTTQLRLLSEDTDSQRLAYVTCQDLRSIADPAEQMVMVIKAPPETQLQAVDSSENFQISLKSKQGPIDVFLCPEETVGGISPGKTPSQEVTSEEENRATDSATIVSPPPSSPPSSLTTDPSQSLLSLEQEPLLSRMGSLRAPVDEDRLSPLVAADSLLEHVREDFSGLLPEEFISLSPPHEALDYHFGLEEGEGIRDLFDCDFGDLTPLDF
Aryl hydrocarbon receptor (Homo sapiens), sequence (P35869 whole entry, looked up): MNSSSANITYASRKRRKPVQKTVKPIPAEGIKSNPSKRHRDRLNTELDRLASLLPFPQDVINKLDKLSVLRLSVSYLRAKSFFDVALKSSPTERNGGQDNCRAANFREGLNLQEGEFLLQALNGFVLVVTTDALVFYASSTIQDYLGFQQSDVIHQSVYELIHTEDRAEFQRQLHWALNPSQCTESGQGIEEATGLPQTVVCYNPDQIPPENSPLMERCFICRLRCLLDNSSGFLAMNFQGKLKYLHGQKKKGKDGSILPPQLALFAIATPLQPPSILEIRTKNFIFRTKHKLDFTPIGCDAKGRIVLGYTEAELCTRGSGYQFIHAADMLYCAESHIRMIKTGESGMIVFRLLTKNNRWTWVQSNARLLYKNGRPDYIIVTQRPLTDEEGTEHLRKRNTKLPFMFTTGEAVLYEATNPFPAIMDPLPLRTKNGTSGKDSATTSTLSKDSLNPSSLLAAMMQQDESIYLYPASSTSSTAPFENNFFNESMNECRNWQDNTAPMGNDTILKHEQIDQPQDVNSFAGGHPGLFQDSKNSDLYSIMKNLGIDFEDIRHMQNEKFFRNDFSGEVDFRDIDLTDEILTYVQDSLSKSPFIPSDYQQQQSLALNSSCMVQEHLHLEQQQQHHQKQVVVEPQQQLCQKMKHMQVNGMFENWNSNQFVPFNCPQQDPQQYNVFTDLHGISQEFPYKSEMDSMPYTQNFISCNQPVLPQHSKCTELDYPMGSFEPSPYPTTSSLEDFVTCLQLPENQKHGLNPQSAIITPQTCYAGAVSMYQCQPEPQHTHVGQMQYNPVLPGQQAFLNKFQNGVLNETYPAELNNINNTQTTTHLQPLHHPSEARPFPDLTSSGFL

Regarding `Cc1cccc(C)c1C`, the call in assay [1], in assay [2], in [3], in assay [4], in assay [5] and in [6] was inactive. Also, the result in assay [7] and in assay [8] was inactive.
Regarding `C=CC(C)(C)O`, the result in assay [1], in [2], in [3], in [4], in assay [5] and in assay [6] was inactive. In assay [8], the molecule was called inactive.
`O=C(O)c1cccc([N+](=O)[O-])c1`: the call in assay [1], in assay [2], in [3], in assay [4], in assay [5] and in assay [6] was inactive. Further, the molecule was called inactive in assay [7] and in [8].
`Fc1c(F)c(F)c(Br)c(F)c1F`: the molecule was classed as inactive in [1], in assay [2], in assay [3], in [4], in assay [5] and in assay [6]. For the same molecule, the molecule was classed as inactive in [7], in assay [9] and in [8].
Turning to `CCCCNC(=O)NS(=O)(=O)c1ccc(C)cc1`, the molecule was called inactive in assay [1], in assay [2], in assay [3], in [4], in assay [5] and in assay [6]. Further, the molecule was called inactive in assay [7] and in [8].
As to `CCCCC(CC)COC(=O)/C=C\C(=O)OCC(CC)CCCC` (centres undefined), the AC50 in assay [1] is 45 µM (active); in assay [3] it was 54.7 µM (active); in assay [5] it was 52.7 µM (active); in [9], 100 µM (active); in assay [8], 100 µM (active). Further, the outcome in assay [2], in assay [4], in [6] and in [7] was inactive.
In the case of `Cc1ccccc1C=O`, the molecule was classed as inactive in [1], in assay [2], in [3], in assay [5], in [6] and in assay [7]. Besides, the molecule was classed as inactive in [8]. Besides, the AC50 in assay [4] was 53.5 µM (active).
Consider `Cc1ccc(C(=O)O)o1`, for which the molecule was called inactive in assay [1], in assay [2], in [3], in assay [4], in [6] and in [7]. Moreover, the call in assay [8] was inactive.
For the molecule `C=CC(=O)OCCn1c(=O)n(CCOC(=O)C=C)c(=O)n(CCOC(=O)C=C)c1=O`, the outcome in assay [1], in [7] and in [8] was inactive. Moreover, the AC50 in assay [2] was 9.12 µM (active); in assay [3] it was 16.5 µM (active); in assay [4], 3.42 µM (active); in assay [5], 53.6 µM (active); in assay [6], 20 µM (active).
Take `O=C(Oc1ccccc1)c1ccc(O)cc1`: the outcome in assay [1], in [2], in [3], in assay [4], in assay [5] and in assay [6] was inactive. Besides, the call in [7], in [9] and in [8] was inactive.
For `CC(c1cc2ccccc2s1)N(O)C(N)=O` (centres undefined), the molecule was called inactive in assay [1], in assay [2], in assay [3], in assay [5], in assay [6] and in [7]. Moreover, the result in assay [8] was inactive. In addition, the concentration at half-maximal activity (AC50) in [4] is 38.2 µM (active).
With `CCC(C)(O)CCC=C(C)C` (centres undefined), the molecule was classed as inactive in [1], in assay [2], in [3], in assay [4], in assay [5] and in assay [6]. The call in assay [7] and in [8] was inactive.
`Nc1cc([N+](=O)[O-])ccc1O`: the molecule was called inactive in assay [1], in assay [2], in [3], in [5], in [6] and in assay [7]. Moreover, the molecule was called inactive in assay [8]. Further, the AC50 in assay [4] is 100 µM (active).
As for `CC(=O)OCc1ccc2c(c1)OCO2`, the molecule was called inactive in assay [1], in [2], in assay [3], in assay [4], in [5] and in assay [6]. Besides, the molecule was classed as inactive in assay [7] and in [8].
Regarding `CCCCCCCCCC=O`, the molecule was called inactive in [1], in [2], in assay [3], in assay [4], in assay [5] and in assay [6]. Further, the molecule was called inactive in assay [7] and in assay [8].
Turning to `CC(=O)O[C@H](CC(=O)[O-])C[N+](C)(C)C`, the molecule was called inactive in [1], in [2], in assay [3], in assay [4], in [5] and in assay [6]. For the same molecule, the outcome in assay [7] and in assay [8] was inactive.
